Test results as given in the supplement of paper PMC10646978.
± gives the standard deviation.

Experiments:
Details in all cases: modulator concentration 10 µM
[1] = test system: RAW-Dual (murine macrophage reporter line); assay: NF-kB reporter (SEAP) activity fold change vs agonist alone; higher = enhanced NF-kB activity
How it was run: (§1)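 RAW-Dual murine macrophage reporter cells were seeded at 50 000 per well in 384-well plates and pre-incubated 1 hour at 37 °C with compound pin-transferred to 10 μM final. After 1 hour, a PRR agonist was added and cells incubated overnight. Supernatant NF-κB (SEAP, QUANTI-Blue, 620 nm absorbance) and IRF (Lucia luciferase, QUANTI-Luc, luminescence) signals were divided by the mean agonist-only control on the same plate to give fold change. Two replicate plates were averaged, with errors by propagation.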

[2] = test system: RAW-Dual (murine macrophage reporter line); assay: IRF reporter (Lucia luciferase) activity fold change vs agonist alone; higher = enhanced IRF activity
How it was run: as §1

[3] = test system: RAW-Dual (murine macrophage reporter line); assay: viability score (confluency relative to resting cells, overnight) (fraction); higher = more viable, active = viable (0.7 or more)
How it was run: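 RAW-Dual macrophages in 384-well plates were treated overnight with compound at 10 μM final. IncuCyte imaging recorded confluency, and IncuCyte software built two confluency masks across every imaged well. The viability score expresses confluency relative to resting cells and was judged against a cutoff, which a compound met only if both masks exceeded 70% of resting cells.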

[4] = agonist: CpG ODN 1826 0.5 ug/mL

Compound	NF-kB reporter [1, 4]	NF-kB reporter ([1]; agonist: LPS 0.1 ug/mL)	NF-kB reporter ([1]; agonist: MPLA […])	IRF reporter ([2]; agonist: 3'3'-cGAMP 10 ug/mL)	IRF reporter ([2]; agonist: LPS 0.1 ug/mL)	IRF reporter ([2]; agonist: MPLA […])	viability score [3]
O=C(CCc1ccc(O)cc1)c1c(O)cc(O)cc1O	1.06 ± 0.2	1.07 ± 0.085	1.13 ± 0.088	0.768 ± 0.038	1.03 ± 0.12	1.23 ± 0.15	0.998 (active)
CS(=O)(=O)N(CC(=O)N1CCCCCC1)c1ccc(Cl)c(C(F)(F)F)c1	0.958 ± 0.11	1.21 ± 0.081	0.958 ± 0.036	0.974 ± 0.12	1.13 ± 0.15	1.15 ± 0.24	1 (active)
Cc1ccccc1-c1noc(-c2cc3ccccc3oc2=O)n1	0.911 ± 0.25	0.936 ± 0.077	0.917 ± 0.07	1 ± 0.027	1.08 ± 0.11	1.21 ± 0.12	0.996 (active)
CCCCOc1ccc(CC(=O)NO)cc1	1.69 ± 0.38	1.56 ± 0.37	1.34 ± 0.076	0.241 ± 0.0073	0.87 ± 0.19	0.815 ± 0.062	0.999 (active)
Br.CN(C)CCCC1(c2ccc(F)cc2)OCc2cc(C#N)ccc21 (centres undefined)	0.81 ± 0.12	1.02 ± 0.29	0.95 ± 0.07	0.801 ± 0.043	1.37 ± 0.4	1.39 ± 0.24	0.979 (active)
CC(=O)NC(CS)C(=O)O (centres undefined)	0.957 ± 0.074	0.934 ± 0.068	0.96 ± 0.09	0.946 ± 0.035	1.08 ± 0.18	1.08 ± 0.18	1.03 (active)
Cc1ncc(CC(=O)N2CCC(c3ccccc3F)S(=O)(=O)CC2)s1 (centres undefined)	0.93 ± 0.041	0.961 ± 0.1	0.959 ± 0.053	0.983 ± 0.074	0.985 ± 0.14	0.998 ± 0.27	1.01 (active)
CN(C)C1C(O)=C(C(N)=O)C(=O)C2(O)C(O)=C3C(=O)c4c(O)cccc4C(C)(O)C3CC12.Cl (centres undefined)	1.11 ± 0.097	1 ± 0.053	1.01 ± 0.021	0.844 ± 0.056	0.937 ± 0.1	0.921 ± 0.072	1 (active)
CCOC(=O)C(C)N(c1ccc(OC)cc1)S(C)(=O)=O (centres undefined)	0.99 ± 0.056	0.985 ± 0.071	0.905 ± 0.053	1.07 ± 0.053	1.22 ± 0.083	1.12 ± 0.27	0.977 (active)
CC1CC2(NC(=O)NC2=O)C(C)CN1C (centres undefined)	0.933 ± 0.061	1.01 ± 0.088	0.87 ± 0.053	0.99 ± 0.034	1.34 ± 0.2	1.21 ± 0.15	1 (active)
O=C(NC1CCCCC1)N(Cc1cnc2ccccn12)c1ccccc1	1.01 ± 0.1	1.14 ± 0.088	1.15 ± 0.059	0.997 ± 0.044	1.06 ± 0.053	1.05 ± 0.16	0.995 (active)
CC(=O)NC(NC(C)=O)c1cccc([N+](=O)[O-])c1	1.15 ± 0.12	1 ± 0.13	0.998 ± 0.039	0.968 ± 0.043	0.99 ± 0.085	1.05 ± 0.12	0.995 (active)
